Results published in the supplement of paper PMC8728848.
The entries come from a sample that favours the strongest signals as a whole.

What was measured:
Test in all cases: glycan array binding signal (z-score within array); higher = stronger binding
Details in all cases: glycan notation: IUPAC condensed, linker removed
[1] = biological target: Fuc(a1-2)Gal(b1-3)GalNAc(a1-3)[Fuc(a1-2)]Gal(b1-4)GlcNAc
Summary of the method: (§1)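 The Consortium for Functional Glycomics database supplied 3228 glycan arrays, of which those lacking an available protein sequence were dropped. The binding signal, a within-array Z-score, was averaged across arrays of the same protein sequence and across linkers. Negative scores can be read as non-binding.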

[2] = biological target: Fuc(a1-2)Gal(b1-3)[Fuc(a1-4)]GlcNAc
Summary of the method: as §1

Fuc(a1-2)Gal(b1-4)Glc = biological target: Fuc(a1-2)Gal(b1-4)Glc
Summary of the method: as §1

[3] = biological target: Fuc(a1-2)Gal(b1-4)GlcNAc(b1-2)[Fuc(a1-2)Gal(b1-4)GlcNAc(b1-4)]Man(a1-3)[Fuc(a1-2)Gal(b1-4)GlcNAc(b1-2)Man(a1-6)]Man(b1-4)GlcNAc(b1-4)GlcNAc
Summary of the method: as §1

Fuc(a1-2)[Gal(a1-3)]Gal = biological target: Fuc(a1-2)[Gal(a1-3)]Gal
Summary of the method: as §1

[4] = biological target: Fuc(a1-2)[Gal(a1-3)]Gal(b1-3)GlcNAc(b1-2)Man(a1-3)[Fuc(a1-2)[Gal(a1-3)]Gal(b1-3)GlcNAc(b1-2)Man(a1-6)]Man(b1-4)GlcNAc(b1-4)GlcNAc
Summary of the method: as §1

[5] = biological target: Fuc(a1-2)[GalNAc(a1-3)]Gal(b1-4)[Fuc(a1-3)]GlcNAc(b1-3)GalNAc
Summary of the method: as §1

[6] = biological target: Fuc(a1-2)[GalNAc(a1-4)]Gal(b1-4)GlcNAc
Summary of the method: as §1

[7] = biological target: Fuc(a1-3)[Gal(b1-4)]GlcNAc(b1-2)Man(a1-3)[Fuc(a1-3)[Gal(b1-4)]GlcNAc(b1-2)Man(a1-6)]Man(b1-4)GlcNAc(b1-4)[Fuc(a1-6)]GlcNAc
Summary of the method: as §1

[8] = biological target: Fuc(a1-3)[Gal3S(b1-4)]GlcNAc6S
Summary of the method: as §1

Gal(a1-2)Gal = biological target: Gal(a1-2)Gal
Summary of the method: as §1

Gal(a1-3)Gal(b1-4)Glc = biological target: Gal(a1-3)Gal(b1-4)Glc
Summary of the method: as §1

[9] = biological target: Gal(a1-3)Gal(b1-4)GlcNAc(b1-2)Man
Summary of the method: as §1

[10] = biological target: Gal(a1-3)Gal(b1-4)GlcNAc(b1-2)Man(a1-3)[Gal(a1-3)Gal(b1-4)GlcNAc(b1-2)Man(a1-6)]Man(b1-4)GlcNAc(b1-4)GlcNAc
Summary of the method: as §1

[11] = biological target: Gal(a1-3)[Gal(a1-4)]Gal(b1-4)GlcNAc
Summary of the method: as §1

[12] = biological target: Gal(a1-4)Gal(b1-4)GlcNAc(b1-2)Man(a1-3)[Gal(a1-4)Gal(b1-4)GlcNAc(b1-2)Man(a1-6)]Man(b1-4)GlcNAc(b1-4)GlcNAc
Summary of the method: as §1

[13] = biological target: Gal(b1-3)GalNAc(a1-3)[Fuc(a1-2)]Gal(b1-4)GlcNAc
Summary of the method: as §1

[14] = biological target: Gal(b1-3)GlcNAc(b1-3)Gal(b1-3)GlcNAc
Summary of the method: as §1

[15] = biological target: Gal(b1-3)GlcNAc(b1-3)Gal(b1-4)GlcNAc(b1-6)[Gal(b1-3)GlcNAc(b1-3)]Gal(b1-4)Glc
Summary of the method: as §1

[16] = biological target: Gal(b1-3)GlcNAc(b1-6)Gal(b1-4)GlcNAc
Summary of the method: as §1

[17] = biological target: Gal(b1-3)[Fuc(a1-4)]GlcNAc
Summary of the method: as §1

[18] = biological target: Gal(b1-4)GalNAc(a1-3)[Fuc(a1-2)]Gal(b1-4)GlcNAc
Summary of the method: as §1

[19] = biological target: Gal(b1-4)GlcNAc(b1-2)Man(a1-3)Man(b1-4)GlcNAc(b1-4)GlcNAc
Summary of the method: as §1

[20] = biological target: Gal(b1-4)GlcNAc(b1-2)Man(a1-3)[GlcNAc(b1-4)][Gal(b1-4)GlcNAc(b1-2)Man(a1-6)]Man(b1-4)GlcNAc(b1-4)GlcNAc
Summary of the method: as §1

[21] = biological target: Gal(b1-4)GlcNAc(b1-3)Gal(b1-4)GlcNAc(b1-3)Gal(b1-4)GlcNAc(b1-3)Gal(b1-4)GlcNAc(b1-2)Man(a1-3)[Gal(b1-4)GlcNAc(b1-3)Gal(b1-4)GlcNAc(b1-3)Gal(b1-4)GlcNAc(b1-3)Gal(b1-4)GlcNAc(b1-2)Man(a1-6)]Man(b1-4)GlcNAc(b1-4)GlcNAc
Summary of the method: as §1

[22] = biological target: Gal(b1-4)GlcNAc(b1-3)[Fuc(a1-3)GlcNAc(b1-6)]Gal(b1-4)Glc
Summary of the method: as §1

B1: PX9961KLbvu-535-38-535 (Bacteroides vulgatus) (protein)
chain: DKAYTDAESYTKGLHKIYSVWALSGQDGSSSSDISGLDAGNTALLRCWWTLQEQPTDEMKNAWNDAWCTEVNYMTWTTNKVEPIEGVYQRCMYIVALVNEFLKNIPNAPESIDKESYIAQARFNRAFAYYVLMDMFALPPFITEKNYSIEPAPLSREDLFNWIEAELNEIKPNLPSPRSEYGVADQAVASALLARMYLNAEIYTGKARYTECINACNEVIKAGYQLADNYADLFKADNGENPDTKKEIIYPIIFDGDKTQSWGMAAIIIGARGAEDKDVLLAHSGVDQGWAGFRATSNLVHLFDFQNDEEPKASEIQDKRGIFYDKGRSIDITSSVSGTFETEGWSVFKFSNLNSNGQPGKNTLWVDTDFPMFRLGDIYLMYAEAVARGGEGSKASAVEYINALRKRAYGDDKHNISENWLEENNFRNLLDERGRELYWEGIRRTDLVRFDLLTSGSYTWDFKGGINTGVGVNKRYNVYPIPVTDLTVNGNLQQNEGY
[1]
  glycan array binding signal (z-score): -0.462
[2]
  glycan array binding signal (z-score): -0.042
Fuc(a1-2)Gal(b1-4)Glc
  glycan array binding signal (z-score): -0.031
[3]
  glycan array binding signal (z-score): 2.87
Fuc(a1-2)[Gal(a1-3)]Gal
  glycan array binding signal (z-score): 1.72
[4]
  glycan array binding signal (z-score): 0.16
[5]
  glycan array binding signal (z-score): -0.162
[6]
  glycan array binding signal (z-score): -0.165
[7]
  glycan array binding signal (z-score): -0.392
[8]
  glycan array binding signal (z-score): -0.054
Gal(a1-2)Gal
  glycan array binding signal (z-score): -0.938
Gal(a1-3)Gal(b1-4)Glc
  glycan array binding signal (z-score): -0.366
[9]
  glycan array binding signal (z-score): -0.783
[10]
  glycan array binding signal (z-score): -0.391
[11]
  glycan array binding signal (z-score): 2.6
[12]
  glycan array binding signal (z-score): 2.35
[13]
  glycan array binding signal (z-score): -0.06
[14]
  glycan array binding signal (z-score): -0.549
[15]
  glycan array binding signal (z-score): -0.446
[16]
  glycan array binding signal (z-score): -0.398
[17]
  glycan array binding signal (z-score): -0.123
[18]
  glycan array binding signal (z-score): -0.291
[19]
  glycan array binding signal (z-score): 0.158
[20]
  glycan array binding signal (z-score): -0.249
[21]
  glycan array binding signal (z-score): 1.57
[22]
  glycan array binding signal (z-score): -0.046
